# Rows were chosen to be rich in hits. Some 1.5% of all compounds tested hit in one or more screens of this group.
# TcdB inh = TcdB glycohydrolase inhibitors, primary screen, biochemical, single point, plate reader; inhibition, % at 9.99 µM; Toxin B (Clostridioides difficile), P18177; AID 652162, 2013; TcdB glycohydrolase enzymatic assay; actives 0.24% (n = 350,000); in the data active means inhibition above about 10%
# PrPC surface inh = inhibitors of human cell surface prion protein PrPC, primary screen, cell-based, TR-FRET; TR-FRET read-out; inhibition, % at 13.8 µM; actives 0.43% (n = 370,000); AID 720596, 2013; in the data active means inhibition above about 24%
# Vc quorum ag = inducers of Vibrio cholerae quorum light production without autoinducers, primary screen, BH1578 luxS cqsA deficient, single point | actives 0.16% (n = 350,000) | activation, % at 18.7 µM | V. cholerae BH1578 lux reporter, luminescence, 6 h; in the data active means activation mostly above about 9.7%, no sharp cut-off
# SSB-PriA inh = inhibitors of Klebsiella pneumoniae PriA binding to SSB C-terminal tail, primary screen, biochemical, AlphaScreen; PriA–SSB C-terminal tail interaction (Klebsiella pneumoniae); AlphaScreen SSBct-PriA binding, biotinylated peptide; inhibition, % at 33 µM; actives 0.6% (n = 430,000); AID 1272365, 2023; in the data active means inhibition mostly above about 37%, no sharp cut-off; inactive means mostly below about 20%
# CCHF vOTU inh = CCHFV vOTU protease inhibitors, primary screen, biochemical, Pep-AMC substrate, fluorescence; inhibition, % at 11.5 µM; actives 0.55% (n = 370,000); Crimean-Congo hemorrhagic fever virus L polyprotein viral ovarian tumor (vOTU) protease …; AID 651958, 2012; in the data active means inhibition above about 30%
# DUSP3 inh = VHR1 phosphatase inhibitors, primary screen, biochemical, absorbance, uHTS. Dual specificity protein phosphatase 3 (Homo sapiens), P51452. inhibition, % at 13.3 µM. actives 0.52% (n = 290,000). recombinant VHR phosphatase, pNPP absorbance; in the data active means inhibition above about 50%
# PrPC confirm = confirmation of inhibitors of cell surface human prion protein, confirmation, cell-based, TR-FRET; shares compounds with PrPC surface inh; cell surface PrPC level; actives 65% (n = 1,500); inhibition, % at 13.8 µM; in the data active means inhibition above about 25%
# LD9 cytotox = cytotoxicity in LD9 cells, cytotoxicity control for cell surface PrPc inhibitor project, cell-based, luminescence, high throughput. actives 29% (n = 1,500). luminescence viability. shares compounds with PrPC surface inh. inhibition, % at 13.8 µM. AID 743201, 2013; in the data active means inhibition above about 9.5%
# A number is an active result; - = inactive; . = not tested or not shown.
SMILES,TcdB inh,PrPC surface inh,Vc quorum ag,SSB-PriA inh,CCHF vOTU inh,DUSP3 inh,PrPC confirm,LD9 cytotox
N#CC1CCN(S(=O)(=O)c2ccccc2)CC1,.,.,.,-,.,.,.,.
Cc1ccc(Nc2ncnc3c2oc2ccccc23)cc1,.,-,-,-,-,-,.,.
COc1ccc(S(=O)(=O)Nc2nc3ccc(S(=O)(=O)N4CCCC4)cc3s2)cc1,.,.,.,-,.,.,.,.
CC(=O)c1cnc(Nc2cccc(Cl)c2Cl)s1,-,26.3,-,-,-,-,-,-
CNc1sc(C(=O)c2ccc(F)cc2)c(N)c1-c1nc2ccccc2s1,.,-,-,-,-,-,.,.
COc1ccc(OC)c2sc(N3CCN(C(=O)Cc4ccc(Cl)s4)CC3)nc12,.,.,.,-,.,.,.,.
CC(O)CNc1ncnc2nc[nH]c12 (centres undefined),.,-,-,-,-,-,.,.
CCOc1ccccc1C(=O)Nc1ccc2nc(C)[nH]c(=O)c2c1,.,26.2,.,.,-,.,-,-
C[C@H]1COc2c3ccc(I)cc3nn21,.,47.0,.,.,-,.,69.9,-
Cc1cc(NC(=O)CCC(=O)N(c2ccccc2)C(C(=O)NC2CCCC2)c2cccs2)no1 (centres undefined),.,63,-,-,-,-,59,-
COc1ccc(Nc2nc(NCC3CCCO3)c3ccccc3n2)c(OC)c1 (centres undefined),-,-,-,-,-,-,.,.
Cc1csc(NC(=O)CSc2nc(C(C)C)nc3c2c(=O)n(C)c(=O)n3C)n1,-,26.7,-,-,-,-,-,-
O=[N+]([O-])c1cc(O)cc2cccnc12,.,.,.,-,.,.,.,.
O=C1NC(Cc2ccccc2)C(=O)Nc2ccc(Br)cc21 (centres undefined),-,25,-,-,-,-,-,-
Cc1ccc(OCc2nc3ccccc3n2C(C)C(=O)Nc2c(C)cccc2C)cc1 (centres undefined),-,33,.,.,-,.,26,-
COc1cc(OC)c(C(=O)Nc2cc(Cl)ccc2-n2cncn2)cc1OC,-,-,-,-,-,.,.,.
COc1ccc(C(O)=C2C(=O)C(=O)N(CCCC(=O)O)C2c2ccc(OC)c(OC)c2)cc1 (centres undefined),.,.,.,-,.,.,.,.
CCOC(=O)CSc1nc2ccccc2n1C(=O)OCC,.,-,-,-,-,-,.,.
COc1cccc(C(=O)Nc2ccc3c(c2)C(=O)N(C)[C@H]2CC[C@@H](CC(=O)NCC4CC4)O[C@@H]2CO3)c1,-,.,.,.,.,.,.,.
COc1cccc(-c2cnc3c(NC=O)cc(-c4cccc(C(=O)N(C)C)c4)cn23)c1,-,-,-,.,-,.,.,.
Cc1ccccc1-c1n[nH]c(=S)o1,.,63.1,-,-,-,-,71.8,-
COc1cccc2sc3cc(NCc4ccc(C)o4)ccc3c(=O)c12,-,36.7,-,-,-,.,83.2,-
NC(CCc1ccccc1)c1csc(NC(=O)Nc2ccccc2Oc2ccccc2)n1 (centres undefined),-,50,-,.,-,.,34,-
O=C(NC(NC(=S)Nc1ccccc1Cl)C(Cl)(Cl)Cl)c1cccc(Cl)c1 (centres undefined),.,24.6,-,-,-,-,39.6,10.8
COc1ccc2nc(-c3ccc(NS(=O)(=O)c4cc(Cl)ccc4OC)cc3)cn2n1,.,.,.,-,.,.,.,.
SMILES,TcdB inh,PrPC surface inh,Vc quorum ag,SSB-PriA inh,CCHF vOTU inh,DUSP3 inh,PrPC confirm,LD9 cytotox
Cc1ccc(NC(=O)CCc2ccccc2)c(C(=O)c2ccccc2)c1,.,.,.,-,.,.,.,.
Fc1ccc(-n2ncc3c(=S)nc[nH]c32)cc1,.,.,.,-,.,.,.,.
O=c1c(-c2ccc(Cl)cc2)coc2c(CN3CCOCC3)c(O)ccc12,.,-,-,-,-,-,.,.
Brc1ccc2ncnc(NCc3ccco3)c2c1,.,26.0,-,-,-,-,32.3,13.1
CCN(C(=S)Nc1cccnc1)c1ccccc1,-,-,-,-,-,-,.,.
COc1cc2oc3ccc(C#Cc4ccc(N)cc4)cc3c(=O)c2cc1OC,-,25.6,-,-,-,.,33.3,10.0
O=C(NCCC(O)C1CC1)C(=O)Nc1ccc(F)c(Cl)c1 (centres undefined),.,.,.,-,.,.,.,.
Cc1cccc2sc(NC(=O)c3cc(S(=O)(=O)N(C)C)ccc3N3CCCC3)nc12,-,49.5,-,-,-,-,31.0,-
O=S(=O)(Nc1ccc(Cc2ccncc2)cc1)c1ccc(Br)cc1,.,36,-,-,-,-,31,-
O=[N+]([O-])c1ccc(Sc2cccc[n+]2[O-])c2nonc12,-,37.4,-,.,-,-,73.0,98.6
NC(=O)C1CCN(C(=O)c2ccc3nc(-c4ccccc4)c(-c4ccccc4)nc3c2)CC1,-,47,-,-,-,-,53,-
CNC(=O)c1c2c(nc3ccc(Br)cc13)CCCC2,-,25.2,-,-,-,-,35.1,-
Cc1ccc(C2C(C#N)=C(N)SC(N)=C2C#N)cc1,.,91,-,-,-,-,86,-
COc1cc(C2c3cccn3CCN2S(=O)(=O)N(C)C)cc(OC)c1OC (centres undefined),.,.,.,-,.,.,.,.
COc1ccccc1-c1ncn(Cc2cccc(-c3ccccc3)c2)c1CC(C)C,-,27.2,.,.,-,.,-,-
Cc1nc(SC2CCOC2=O)c2c(C)c(C)sc2n1 (centres undefined),.,98.1,-,-,-,-,102.6,-
COc1ccc(C(=O)Nc2ccc3c(c2)C(=O)c2ccccc2C3=O)cc1OC,.,-,-,-,-,-,.,.
COc1ccc(CC2NCC(O)C2OC(C)=O)cc1 (centres undefined),-,94,-,-,-,.,99,51
O=C(NCCC(O)c1ccccc1)c1ccccc1Br (centres undefined),.,.,.,-,.,.,.,.
C#CCn1cc(/C=N/Nc2nc3ccccc3[nH]2)c2ccccc21,.,36.4,-,.,-,-,-,19.0
CSc1ccc(C(=O)Nc2ccccc2Oc2ccccc2)cc1,.,.,.,-,.,.,.,.
CCN(CC)S(=O)(=O)c1ccc(C(=O)NCc2ccc3c(c2)cc(C)n3C)cc1,-,36.2,-,-,-,-,-,-
